Results from PubChem BioAssay (NCATS).
Results filed as inconclusive are left out. Calls of active or inactive are those of the source. Unless noted, calls follow the shape of the full dose curve.

Columns and labels:
[1] = qHTS for Inhibitors of the Functional Ribonucleoprotein Complex (vRNP) of Lassa (LASV) Arenavirus: Viability assay - alamar blue signal for LASV Primary Screen (AID 1347083; calls by dose curve; tested in HEK293 reporter line; also: nearly all actives have a fitted effect of over 80% in size; also: potency is read from the fitted curve at half-maximal effect)
[2] = qHTS for Inhibitors of the Functional Ribonucleoprotein Complex (vRNP) of Lymphocytic Choriomeningitis Arenaviruses (LCMV): Viability assay - alamar blue signal for LCMV Primary Screen (AID 1347085; calls by dose curve; tested in HEK293 reporter line; also: nearly all actives have a fitted effect of over 80% in size; also: potency is read from the fitted curve at half-maximal effect)
[3] = target: Nucleoprotein (Lymphocytic choriomeningitis virus (strain Armstrong)) (UniProt P09992); assay: qHTS for Inhibitors of the Functional Ribonucleoprotein Complex (vRNP) of Lymphocytic Choriomeningitis Arenaviruses (LCMV): LCMV Primary Screen - GLuc reporter signal (AID 1347086); also: nearly all actives have a fitted effect of over 70% in size; also: potency is read from the fitted curve at half-maximal effect
[4] = qHTS of pediatric cancer cell lines to identify multiple opportunities for drug repurposing: Primary screen for TC32 cells (AID 1347089; active = well fitted curve in the direction sought with a large enough effect; an effect the other way counts as inactive or inconclusive; also: nearly all actives have a fitted effect of over 60% in size)
How it was run: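 Luminescent ATP read-out (CellTiter-Glo) of metabolically active TC32 cells after 48 h exposure. Concentration-response curves came from 11-point (MIPE, 0.78 nM–46 µM) or 8-point (NPC, 0.59 nM–46 µM) primary titrations; follow-up used 11 points.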

[5] = qHTS of pediatric cancer cell lines to identify multiple opportunities for drug repurposing: Primary screen for A673 cells (AID 1347092; active = well fitted curve in the direction sought with a large enough effect; an effect the other way counts as inactive or inconclusive; also: potency is read from the fitted curve at half-maximal effect; nearly all actives have a fitted effect of over 45% in size)
How it was run: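 Cell viability of A673 measured by CellTiter-Glo ATP luminescence after 48 hours compound exposure. Dilution series spanned 0.78 nM to 46 µM (MIPE, 11-point) or 0.59 nM to 46 µM (NPC, 8-point); bortezomib 2.3 uM positive control.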

[6] = qHTS of pediatric cancer cell lines to identify multiple opportunities for drug repurposing: Primary screen for SK-N-MC cells (AID 1347093; active = well fitted curve in the direction sought with a large enough effect; an effect the other way counts as inactive or inconclusive; also: potency is read from the fitted curve at half-maximal effect)
How it was run: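 Metabolically active cells were quantified by ATP-dependent luminescence (CellTiter-Glo, 15 min at room temperature) following 48 h treatment. Cells had been plated at 500-1,000 per well and settled for 5 h beforehand.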

Chain of Nucleoprotein (Lymphocytic choriomeningitis virus (strain Armstrong)) (P09992 whole entry, looked up): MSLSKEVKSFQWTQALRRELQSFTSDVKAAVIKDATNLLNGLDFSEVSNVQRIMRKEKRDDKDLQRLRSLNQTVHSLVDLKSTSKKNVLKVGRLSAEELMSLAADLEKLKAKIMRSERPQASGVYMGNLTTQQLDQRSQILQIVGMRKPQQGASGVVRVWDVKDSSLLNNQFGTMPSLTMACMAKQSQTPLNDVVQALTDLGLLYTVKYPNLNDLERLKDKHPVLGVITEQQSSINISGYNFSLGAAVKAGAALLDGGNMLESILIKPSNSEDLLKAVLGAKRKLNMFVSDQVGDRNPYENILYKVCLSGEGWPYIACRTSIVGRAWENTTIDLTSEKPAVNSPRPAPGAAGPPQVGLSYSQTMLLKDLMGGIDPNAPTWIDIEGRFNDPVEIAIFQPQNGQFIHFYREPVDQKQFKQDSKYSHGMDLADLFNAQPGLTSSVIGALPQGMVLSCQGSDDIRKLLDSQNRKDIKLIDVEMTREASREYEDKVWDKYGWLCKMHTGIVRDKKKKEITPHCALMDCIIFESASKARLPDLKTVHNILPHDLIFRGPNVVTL

## CC(C)CC(=O)Nc1n[nH]c2c1CN(C(=O)C1CCN(C)CC1)C2(C)C
[1]
  Potency: inactive
[2]
  Potency: inactive
[3]
  Potency: inactive

## CO[C@@H]1[C@H](N(C)C(=O)c2ccccc2)C[C@H]2O[C@]1(C)n1c3ccccc3c3c4c(c5c6ccccc6n2c5c31)C(=O)NC4
[1]
  Potency: 3.06 µM (active)
[3]
  Potency: inactive

## OCCn1cc(-c2ccc3c(c2)CCC3=NO)c(-c2ccncc2)n1
[1]
  Potency: 10.9 µM (active)
[2]
  Potency: 1.72 µM (active)
[3]
  Potency: 7.69 µM (active)

## Cc1ccc(N)cc1O
[3]
  Potency: inactive

## c1ccc2c(CCNc3ccc(Nc4ccncc4)cc3)c[nH]c2c1
[2]
  Potency: 17.2 µM (active)
[3]
  Potency: 21.7 µM (active)

## C=C[C@@H]1CN2CCC1C[C@@H]2[C@@H](O)c1ccnc2ccccc12 (stereo partly drawn)
[3]
  Potency: 38.5 µM (active)
[4]
  Potency: inactive
[5]
  Potency: 18.7 µM (active)
[6]
  Potency: 9.35 µM (active)

## Cc1nc(N)sc1-c1ccnc(Nc2ccc(N3CCOCC3)cc2)n1
[1]
  Potency: 7.69 µM (active)
[2]
  Potency: 13.7 µM (active)
[3]
  Potency: inactive

## COc1ccc2c3n(c(=NC(=O)c4cccnc4)nc2c1OC)CCN3
[1]
  Potency: 1.53 µM (active)
[2]
  Potency: 0.968 µM (active)
[3]
  Potency: 0.769 µM (active)

## CCOc1cc(C=C2C(=O)N(c3ccccc3)N=C2C)cc(Cl)c1OCC(=O)OC
[2]
  Potency: 7.69 µM (active)

## COc1cc2ncn(-c3cc(OCc4ccccc4C(F)(F)F)c(C(N)=O)s3)c2cc1OC
[1]
  Potency: 1.72 µM (active)
[2]
  Potency: 1.72 µM (active)
[3]
  Potency: 1.72 µM (active)

## COc1cccc2nc(-c3cccs3)nc(NN3C(=O)C=C(C)C3=O)c12
[1]
  Potency: 2.73 µM (active)
[2]
  Potency: 6.11 µM (active)
[3]
  Potency: 7.69 µM (active)

## C[C@@H](Oc1cc(-n2cnc3ccc(CN4CCN(C)CC4)cc32)sc1C(N)=O)c1ccccc1C(F)(F)F
[2]
  Potency: inactive
[3]
  Potency: inactive

## NC(=O)c1ccc(-c2nc(-c3ccc4c(c3)OCCO4)c(-c3ccccn3)[nH]2)cc1
[1]
  Potency: 21.7 µM (active)
[3]
  Potency: inactive

## COC(=O)c1ccc2c(C(=Nc3ccc(N(C)C(=O)CN4CCN(C)CC4)cc3)c3ccccc3)c(O)[nH]c2c1
[2]
  Potency: 27.3 µM (active)
[3]
  Potency: inactive

## COc1cc2nc(N3CCCN(C)CC3)nc(NC3CCN(Cc4ccccc4)CC3)c2cc1OC
[1]
  Potency: 0.611 µM (active)
[2]
  Potency: 21.7 µM (active)
[3]
  Potency: 12.2 µM (active)

## COc1ccccc1[C@H](c1cccc2ccccc12)[C@@](C)(C#N)C(=O)N1CCC(c2cccc(C(F)(F)F)c2)CC1
[1]
  Potency: 21.7 µM (active)
[3]
  Potency: inactive

## O=C(Nc1cc(C(F)(F)F)cc(C(F)(F)F)c1)c1cc(Cl)ccc1O
[2]
  Potency: 2.43 µM (active)

## O=C(Nc1ccc(Oc2ccc(Cl)cc2)c(Cl)c1)c1cc(I)cc(I)c1O
[1]
  Potency: inactive
[2]
  Potency: inactive
[3]
  Potency: inactive
